# Assay outcomes as filed in PubChem BioAssay.
# BL2 CD40 inh: CD40 pathway inhibition in BL2 cells; BL2 NF-kB luciferase reporter, CD40L-induced, 4 h; inhibition, % at 10 µM; 83,000 compounds, 0.94% hits; AID 1053188;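 active = mean inhibition of at least 50% with a set share of replicates also reaching that level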
# Hits are given with their value; 0 = inactive; [ ] = another dose, or the depositor's remark. This excerpt belongs to a sample that is enriched for hits.
SMILES,BL2 CD40 inh
Cc1cccc(C(=O)NCC(=O)OCC(=O)N2CCc3ccccc32)c1,0
COCCNC(=O)C(=O)Nc1ccc2c(c1)N(S(=O)(=O)c1cccs1)CCC2,0
C[C@@H]1CN([C@@H](C)CO)C(=O)Cc2cc(NS(=O)(=O)c3ccccc3)ccc2O[C@H]1CN(C)Cc1ccc(Cl)c(Cl)c1,68.3
O=C(Nc1cccc(-c2nc3ccccc3[nH]2)c1)c1ccco1,0
O=C(Nc1ccc(Cl)cn1)c1ccc(COc2ccccc2Br)o1,0
CCCCn1c(=N)n(CC(=O)O)c2ccccc21,0
Cc1ccccc1S(=O)(=O)N1[C@H](C#N)[C@H](c2ccc(C#CC3CCCC3)cc2)[C@@H]1CO,0
N#C[C@H]1[C@@H](c2ccccc2/C=C/c2ccccc2)[C@@H](CO)N1S(=O)(=O)c1ccc(F)cc1,0
COc1ccc2c3c(n(C)c2c1)[C@H](CO)NCC31CCN(Cc2ccncc2)CC1,0
COc1cccc(-c2ccc(C3[C@H]4CNC[C@@H]3N4Cc3ccc4c(c3)OCO4)cc2)c1 (some centres undefined),0
C[C@@H]1CN([C@H](C)CO)C(=O)Cc2cc(NS(=O)(=O)c3ccc(F)cc3)ccc2O[C@@H]1CN(C)Cc1ccncc1,0
CC1CCc2ccccc2N1CC(=O)Nc1cccc(S(=O)(=O)N2CCCC2)c1 (centres undefined),0
COC(=O)C1=C(C(=O)OC)C(C(=O)OC)C(C(=O)OC)C(C(=O)OC)(C(=O)OC)C(C(=O)OC)=C1C(=O)OC (centres undefined),75
O=C(O)C1(c2ccccc2)CCC(Nc2ccccc2)C1 (centres undefined),0
COc1cccc(-n2cc(CNCc3c(C(=O)N(C)C)nc4ccc(Cl)cn34)cn2)c1,0
Cc1cccnc1NC(=O)c1ccc2c(c1)OCCO2,0
CC(C)(C)n1ncc2c(=O)n(CC(=O)NCc3ccc(F)cc3)cnc21,0
COc1ccccc1C(=O)OCC(=O)Nc1ccc(Cl)cn1,48.9
CCCN1C(=O)c2cc(C(=O)O)ccc2C1O (centres undefined),0
CCOc1ccc(NS(=O)(=O)c2cc(C(=O)NCC3CCCO3)ccc2Cl)cc1 (centres undefined),0
COc1ccc(CCNC(=O)C(=O)NCc2ccc(C)cc2)cc1OC,0
Cc1ccc(-c2cnc3c(c2)C(=O)N([C@@H](C)CO)C[C@H](C)[C@H](CN(C)C(=O)CN(C)C)O3)cc1,0
COc1ccc(S(=O)(=O)Nc2ccc3c(c2)C(=O)N([C@@H](C)CO)C[C@H](C)[C@@H](CN(C)S(=O)(=O)c2ccc(Cl)cc2)OCCCC[C@H](C)O3)cc1,0
O=C1CCCN1c1ccc(S(=O)(=O)Nc2ccc3c(c2)OCCO3)cc1,0
O=[N+]([O-])c1ccccc1S(=O)(=O)Nc1cccc(-c2ccc(N3CCCC3)nn2)c1,0
Fc1ccccc1CNCCC(Cc1ccccc1)c1ccc2c(c1)OCO2 (centres undefined),33
CCc1nc(N)c(C#N)c(-c2cccn2C)c1C,0
Cc1ccc(C2(C)NC(=O)N(CC(=O)Nc3cccnc3Cl)C2=O)cc1 (centres undefined),26
